Measurements reported in PubChem BioAssay AID1021 (Emory University Molecular Libraries Screening Center, 2008).
Where “and” joins values, the source holds several entries; their conditions need not be identical. Identical values can stand only once. Screen size: about 220,000 compounds; about 2,100 (0.95%) were called active.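 The calls were made as follows: active = compounds that cut the binding signal by more than half at the single screening dose; inactive = the rest.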 This excerpt belongs to a sample that is enriched for actives. More than one record can exist for a structure, and the calls need not agree.

The compounds below were run against Induced myeloid leukemia cell differentiation protein Mcl-1 (Homo sapiens) (UniProt Q07820) (assay: disruptors of Mcl-1 and Bid BH3 peptide – biochemical, TR-FRET, 1536-well, primary screen (AID 1021;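 also: His-tagged Mcl-1 with europium anti-His antibody binding Bid BH3 peptide; 0% = Mcl-1 plus peptide wells and 100% = peptide-only wells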)). Conditions: TR-FRET Mcl-1/Bid-Dy647 peptide binding, at 21.7 µM, stronger effect = higher value.
Sequence of Induced myeloid leukemia cell differentiation protein Mcl-1 (Homo sapiens) (Q07820 whole entry, looked up): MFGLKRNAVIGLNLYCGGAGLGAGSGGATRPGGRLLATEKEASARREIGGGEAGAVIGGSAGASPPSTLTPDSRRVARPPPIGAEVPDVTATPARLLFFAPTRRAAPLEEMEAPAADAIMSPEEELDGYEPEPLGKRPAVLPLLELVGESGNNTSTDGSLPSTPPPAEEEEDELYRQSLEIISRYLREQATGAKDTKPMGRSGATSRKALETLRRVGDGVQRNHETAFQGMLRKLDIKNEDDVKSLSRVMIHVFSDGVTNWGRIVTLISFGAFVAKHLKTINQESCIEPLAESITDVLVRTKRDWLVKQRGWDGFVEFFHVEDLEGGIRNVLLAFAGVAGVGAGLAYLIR
`CN(C)/C(CN1CCCCC1)=C1\N=C(c2ccccc2)OC1=O` was tested, and the inhibition was 65.5% (active).
In the case of `COc1cccc(OC)c1CN(C)C(=O)c1cnccc1C(F)(F)F`, the inhibition is reported as -18.2% (inactive).
With `Cc1ccccc1CN(c1ccc(C(=O)NCC2CCCO2)cc1)S(C)(=O)=O` (stereo unspecified) the inhibition was -0.03% (inactive).
In the case of `O=C(C(NS(=O)(=O)c1cccc2nsnc12)c1ccccc1)N1CCN(c2ccccc2)CC1` (stereo unspecified), the inhibition is reported as -29.6% (inactive).
With `CCc1cc2c(SCC(=O)Nc3ncc(Cl)c(C)c3Cl)ncnc2s1` the inhibition was -33.7% (inactive).
`COC(OC)c1ccnc(SCc2ccccc2Cl)n1` was tested, and the inhibition was -7.91% (inactive).
`c1ccc2sc(NN=C3CCCC3)nc2c1` was tested, and the inhibition was -7.33% (inactive).
For `O=c1c2[nH]c3ccc(Cl)cc3c2ncn1Cc1ccccn1`, the inhibition was 10.2% (inactive).
`O=C(O)CCn1cc(/C=C/C(=O)c2ccc(Cl)cc2)c(-c2cccc(Br)c2)n1` was tested, and the inhibition was 69.2% (active).
`O=C(Cn1c[n+](CC(=O)c2ccc([N+](=O)[O-])cc2)cn1)c1ccc([N+](=O)[O-])cc1` was tested, and the inhibition was -21.7% (inactive) and -16.6% (inactive).
In the case of `O=[N+]([O-])c1cc(Cl)cc(/C=N/NC(=S)Nc2cc(S(=O)(=O)N3CCOCC3)ccc2Cl)c1O`, the inhibition is reported as 91.1% (active).
For `CCCCCCCCCCCCC(NC(C)=O)(C(=O)OCC)C(=O)OCC`, the inhibition was 1.76% (inactive).
`COc1ccc(CN2CCCC(CNC(=O)c3ccc(F)cc3)C2)cc1OC` (stereo unspecified) was tested, and the inhibition was -22.9% (inactive).
`COc1ccc(C(=O)NCC(=O)N/N=C/c2ccc([N+](=O)[O-])o2)cc1OC` was tested, and the inhibition was -51.1% (inactive).
In the case of `OCC1(Cc2ccccc2C(F)(F)F)CCN(Cc2cccc3cnccc23)CC1`, the inhibition is reported as -14.6% (inactive).
In the case of `COc1ccc(C(=O)C2CCCN(Cc3ccc4nonc4c3)C2)c(C)c1` (stereo unspecified), the inhibition is reported as -14.3% (inactive).
`COc1cc(S(=O)(=O)N(Cc2cccs2)C2CC2)ccc1-n1cnnn1` was tested, and the inhibition was 1.4% (inactive).
For `CN(Cc1ccccn1)Cc1nc(-c2ccc(Cl)cc2)no1`, the inhibition was 3.34% (inactive).
`Oc1c(Cl)cc(Cl)c(Cl)c1Cc1c(O)c(Cl)cc(Cl)c1Cl` was tested, and the inhibition was 100% (active).
In the case of `Cn1c2ccccc2c2cc(/C=C(\NC(=O)c3ccccc3)C(=O)NCC(=O)O)ccc21`, the inhibition is reported as -1.08% (inactive).
In the case of `C=CCOc1ccc(/C=N/NC(=O)C(C)Sc2ccccn2)cc1OCC` (stereo unspecified), the inhibition is reported as -8.6% (inactive).
In the case of `C#CCOCCOCCOCCNc1nc(N2CCN(C(=O)[C@H](CCC(=O)O)n3cc(C(N)CO)nn3)CC2)nc(N2CCN(C(=O)[C@H](Cc3ccc(O)cc3)n3cc(C(N)[C@H](C)CC)nn3)CC2)n1` (stereo partly specified), the inhibition is reported as 62.7% (active).
With `Cc1ccc(N2CCN(C3=NC(=O)/C(=C\c4cccs4)S3)CC2)cc1` the inhibition was 97.7% (active).
For `C#CCOCCOCCOCCNc1nc(N2CCN(C(=O)C(Cc3ccc(O)cc3)n3cc(C(N)CC(C)C)nn3)CC2)nc(N2CCN(C(=O)C(Cc3ccc(O)cc3)n3cc(C(N)C(C)CC)nn3)CC2)n1` (stereo unspecified), the inhibition was -1.6% (inactive).
With `O=[N+]([O-])c1ccc(N/N=C/c2ccccc2)cc1` the inhibition was -8.01% (inactive).
For `CCCNC(=O)NC(=O)COC(=O)CC(NC(N)=O)c1ccc(Cl)cc1` (stereo unspecified), the inhibition was -14.2% (inactive).
`Cc1c(C(=O)Nc2ccccc2)sc2nc3n(c(=O)c12)CCCCC3` was tested, and the inhibition was -9.14% (inactive).
In the case of `CCOC(=O)c1cn(CC)c2cc(F)c(F)cc2c1=O`, the inhibition is reported as -8.08% (inactive).
With `O=c1c2ccccc2nnn1CSc1nnnn1-c1ccccc1` the inhibition was -28.6% (inactive).
In the case of `O=C(Nc1ccc2oc(-c3ccccc3F)nc2c1)c1ccco1`, the inhibition is reported as -18.3% (inactive).
In the case of `Cc1ccc(N2CCN(/N=C/c3cccs3)CC2)cc1`, the inhibition is reported as -7.6% (inactive).
`COc1cccc(/C=N/NC(=O)c2[nH]nc3c2CCc2ccccc2-3)c1O` was tested, and the inhibition was 53.3% (active).
In the case of `O=C(Nc1ccc2c(c1)OCO2)c1ccc(N2C(=O)c3ccccc3C2=O)cc1`, the inhibition is reported as 56.4% (active).
In the case of `O=S(=O)(c1ccc(-c2ccccc2)cc1)N1CCCC1`, the inhibition is reported as -19.2% (inactive).
In the case of `COc1cc(OC)cc(C(=O)Nc2ccc(-c3nc4ccccc4o3)c(O)c2)c1`, the inhibition is reported as 70.7% (active).
In the case of `C=CCSC(CC)(CC)C(N)=O`, the inhibition is reported as -11% (inactive).
`Cc1cccc(NC(=O)c2cc(N3C(=O)CCC3=O)ccc2Cl)n1` was tested, and the inhibition was 69.1% (active).
For `CS(=O)(=O)N(CC(=O)NC1CCCC1)Cc1ccc(F)cc1`, the inhibition was -0.58% (inactive).
In the case of `COc1cccc(C(=O)Nc2cccnc2)c1OC`, the inhibition is reported as -18.8% (inactive).
With `O=[N+]([O-])c1ccc(N2CCSCC2)cc1O` the inhibition was -15.7% (inactive).
With `O=C(N/N=C/c1ccc(Br)o1)c1cncc(Br)c1` the inhibition was -13.1% (inactive).
For `N=C1/C(=C/c2cccn2-c2cccc([N+](=O)[O-])c2)C(=O)N=C2SC=CN12`, the inhibition was 71.5% (active).
With `CCO[C@@H]1OC(C(=O)NCc2nc3ccccc3[nH]2)=C[C@H](C2CCCCC2)[C@H]1CCCO` the inhibition was 5.02% (inactive).
In the case of `COc1ccccc1NC(=O)CSc1nc2sc(C)c(C)c2c(=O)n1Cc1ccco1`, the inhibition is reported as -24.2% (inactive).
In the case of `Cn1c(CSCC(=O)Nc2ccccc2)nnc1SCc1ccccc1`, the inhibition is reported as 1.29% (inactive).
For `CCN1C(=O)/C(=c2\s/c(=C3\Sc4ccccc4N3C)c(=O)n2C)N(C)C1=S`, the inhibition was 79.2% (active).
In the case of `CC(Sc1nc2cc(Cl)ccc2s1)C(=O)Nc1ccc2c(c1)OCO2` (stereo unspecified), the inhibition is reported as -1.87% (inactive).
`O=C(NCCCn1ccnc1)C(=O)NCC1OCCN1S(=O)(=O)c1cc(F)ccc1F` (stereo unspecified) was tested, and the inhibition was -20.9% (inactive).
`CCOC(=O)c1ccc(COC(=O)c2cc(=O)[nH]c3ccccc23)o1` was tested, and the inhibition was -9.7% (inactive).
With `N#Cc1c(N)nc2c(c1N)CC(C(F)(F)F)O2` (stereo unspecified) the inhibition was 1.45% (inactive).
With `COc1ccc(CN2CCCC(C(=O)c3ccc(Cl)cc3)C2)cc1Cn1cncn1` (stereo unspecified) the inhibition was -25.6% (inactive).
With `COc1cc(/C=N/Nc2nc3ccccc3s2)ccc1O` the inhibition was -5.09% (inactive).
In the case of `Cc1ccc(Nc2cc(=O)n(C3CCCCC3)c(=O)[nH]2)cc1C`, the inhibition is reported as 94.6% (active).
In the case of `O=C(O)CC1(CC(=O)Nc2cccc(C(F)(F)F)c2)CCCC1`, the inhibition is reported as -7.96% (inactive).
In the case of `O=c1[nH]nc(SCCS(=O)(=O)c2ccc(F)cc2)n1-c1ccccc1C(F)(F)F`, the inhibition is reported as -37.5% (inactive).
In the case of `COc1ccc(CCN(C)C(=O)C2CCCN(Cc3ccc(OC)c(OC)c3)C2)cc1OC` (stereo unspecified), the inhibition is reported as -22.7% (inactive) and 54.1% (active).
With `CC(=O)Oc1cccc(N2C(=O)C3CC=C(Cl)CC3C2=O)c1` (stereo unspecified) the inhibition was -19.4% (inactive).
For `CCn1c(COc2ccccc2)nnc1SCC(=O)NCc1ccco1`, the inhibition was -25.4% (inactive).
For `CCc1ccccc1NC(=O)CSc1nnc(-c2ccncc2)o1`, the inhibition was -14.6% (inactive).
With `C=CCn1c(COc2ccccc2)nnc1SCC(=O)NCC(=O)OCC` the inhibition was -8.17% (inactive).
For `COc1ccc(-n2c(C)nc3c(cnn3-c3ccccc3)c2=O)cc1`, the inhibition was -3.33% (inactive).
`CC1(C)CC(=O)C(C=NCCN2CCN(C(=S)Nc3cccc(Cl)c3)CC2)=C(O)C1` was tested, and the inhibition was -49.6% (inactive).
For `Nc1nnc(SCC(=O)NC2CCCc3ccccc32)s1` (stereo unspecified), the inhibition was -21.1% (inactive).
In the case of `Cc1noc(C)c1S(=O)(=O)Nc1ccc(C(=O)N2CCN(c3ccc(F)cc3)CC2)cc1`, the inhibition is reported as -10.6% (inactive).
`Cc1ccsc1/C=C1\SC(N2CCOCC2)=NC1=O` was tested, and the inhibition was -15.9% (inactive).
For `COc1ccccc1NC(=O)/C=C/C(=O)O`, the inhibition was -31.9% (inactive).
`CC1(C)OC(=O)N2CCc3ccccc3C21C` (stereo unspecified) was tested, and the inhibition was 6.73% (inactive).
With `COCCCNCC(=O)Nc1sc(C)c(C)c1C(=O)OC` the inhibition was 63.5% (active).
`O=C(COC(=O)Cn1cnc2ccccc2c1=O)NCc1ccccc1Cl` was tested, and the inhibition was 8.62% (inactive).
With `NC(=O)c1ccc(NC(=O)COC(=O)C(Cc2ccccc2)NC(=O)c2ccccc2)cc1` (stereo unspecified) the inhibition was -18.9% (inactive).
In the case of `O=C(Nc1nnc(SCc2ccccc2)s1)c1ccco1`, the inhibition is reported as -46.6% (inactive).
`Cc1cccc(N2Cc3ccccc3C2=NC(=O)c2ccc(Cl)nc2)c1` was tested, and the inhibition was -35.5% (inactive).
With `Cc1cc(C)n(CC(C)NCc2c(C(=O)N3CCOCC3)nc3c(C)cccn23)n1` (stereo unspecified) the inhibition was -17.6% (inactive).
In the case of `O=C(Nc1ccc(Cl)cc1)N1CCc2[nH]c3ccccc3c2C1`, the inhibition is reported as 83.8% (active).
For `O=c1[nH]c2ccccc2n2c(-c3ccccc3)nnc12`, the inhibition was 64.9% (active).
For `O=[N+]([O-])c1cccc(-c2nnc3c4ccccc4c4ccccc4n23)c1`, the inhibition was 52.9% (active).
With `O=C(COC(=O)c1cccc(Br)c1)Nc1cccc2c1C(=O)c1ccccc1C2=O` the inhibition was 8.65% (inactive).
With `Cc1ccc(-c2csc3nnc(SCC(=O)NCc4ccco4)n23)cc1` the inhibition was -17.3% (inactive).
With `Nc1nnnn1CC(=O)N/N=C/c1ccc(-c2cccc(Cl)c2)o1` the inhibition was -8.79% (inactive).
With `[O-][N+]12CCCCC1CCCC2CO` (stereo unspecified) the inhibition was -0.58% (inactive).
`O=C(NC1CCCCC1)N1CCc2[nH]c3ccccc3c2C1` was tested, and the inhibition was -16.1% (inactive).
For `O=C(NC1CC1)c1ccc2c(c1)NC(=O)c1ccccc1S2`, the inhibition was -30.3% (inactive).
For `Cc1ccc(-c2nc(SCC(=O)Nc3ccccc3OC(F)F)c3c(C)c(C(=O)O)sc3n2)cc1`, the inhibition was 79.3% (active).
With `COc1ccc(N2CCN(C(=O)COc3ccc4c(C)cc(=O)oc4c3)CC2)cc1` the inhibition was -16.1% (inactive).
In the case of `CC(=O)c1ccc(NC(=O)C(C)NCc2ccc(Cl)cc2)cc1` (stereo unspecified), the inhibition is reported as 3.24% (inactive).
`CC/S(CC1CC1(Cl)Cl)=N\S(=O)(=O)c1ccc(C)cc1` (stereo unspecified) was tested, and the inhibition was -4.99% (inactive).
In the case of `O=S(=O)(c1ccccc1)N(CC(O)CN1CCCCC1)c1ccccc1` (stereo unspecified), the inhibition is reported as -28.8% (inactive).
`Cc1ccc(NNC(=O)C2CCC2)cc1C` was tested, and the inhibition was -13% (inactive).
`COc1cccc(-c2nnc(SCCOc3ccc4c(C)cc(=O)oc4c3)o2)c1` was tested, and the inhibition was -1.18% (inactive).
`Cn1nc(C(F)(F)F)c(-c2ccc(F)cc2)c1NC(=O)CSCC(=O)O` was tested, and the inhibition was -12.6% (inactive).
With `COc1ccc(NC(=O)CCN2C(=O)/C(=C/c3ccc4c(c3)OCO4)SC2=S)cc1` the inhibition was -17% (inactive).
`Clc1ccc(C[n+]2cc(-c3ccc(Cl)cc3)n3c2CCC3)cc1` was tested, and the inhibition was -1.66% (inactive).
For `CC(C)c1ccc2c(c1)c(SC(C)(C)C)c(CC(C)(C)C(=O)O)n2Cc1ccc(Cl)cc1`, the inhibition was 83.2% (active).
`CNC(=S)N1CCN(c2ccccn2)CC1` was tested, and the inhibition was -63.9% (inactive).
For `COc1cc(OC)cc(C(=O)Nc2ccc(S(=O)(=O)Nc3cc(C)on3)cc2)c1`, the inhibition was -2.64% (inactive).
With `CCOc1cc(C(=O)OCC(=O)Nc2cccc(C)c2)ccc1OCC(=O)N1CCOCC1` the inhibition was -54% (inactive).
